Active and inactive are the calls of the source. Rule for the calls: active = hit-call score of the fitted dose curve at least 0.9, where 1 is the maximum; inactive = score below 0.9.

The record followed here is PubChem BioAssay (EPA / NIEHS).

Assay [1] in a line: ATG_DR4_LXR_CIS: Attagene CIS-FACTORIAL HepG2 Assay for human Liver X Receptor (LXR), DR4 submotif (AID 2282929). As to conditions: HepG2 Attagene DR4 cis-reporter, mRNA transcription; actives raise or lower the signal. In outline:
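DR4 cis-reporter in HepG2, 24 h exposure. Detection: RT-PCR, 6-FAM labelling, CE fragment analysis. Endpoint fitted bidirectionally, DMSO = baseline.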

Assay [2] deals with Aryl hydrocarbon receptor (Homo sapiens) (UniProt P35869). The assay can be described thus: ATG_Ahr_CIS: Attagene CIS-FACTORIAL HepG2 Assay for human Aryl Hydrocarbon Receptor (Ahr) (AID 2282930). Particulars: HepG2 AhR cis-factorial reporter transcription; actives raise or lower the signal. In outline: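 HepG2 cells transiently transfected with cis-element-driven multiplexed reporter transcription units; endogenous transcription factor activity measured as reporter mRNA 24 h after dosing. RT-PCR, 6-FAM labelling, HpaI digestion, capillary electrophoresis; bidirectional fitting versus DMSO baseline.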
Chain of Aryl hydrocarbon receptor (Homo sapiens) (P35869 whole entry, looked up): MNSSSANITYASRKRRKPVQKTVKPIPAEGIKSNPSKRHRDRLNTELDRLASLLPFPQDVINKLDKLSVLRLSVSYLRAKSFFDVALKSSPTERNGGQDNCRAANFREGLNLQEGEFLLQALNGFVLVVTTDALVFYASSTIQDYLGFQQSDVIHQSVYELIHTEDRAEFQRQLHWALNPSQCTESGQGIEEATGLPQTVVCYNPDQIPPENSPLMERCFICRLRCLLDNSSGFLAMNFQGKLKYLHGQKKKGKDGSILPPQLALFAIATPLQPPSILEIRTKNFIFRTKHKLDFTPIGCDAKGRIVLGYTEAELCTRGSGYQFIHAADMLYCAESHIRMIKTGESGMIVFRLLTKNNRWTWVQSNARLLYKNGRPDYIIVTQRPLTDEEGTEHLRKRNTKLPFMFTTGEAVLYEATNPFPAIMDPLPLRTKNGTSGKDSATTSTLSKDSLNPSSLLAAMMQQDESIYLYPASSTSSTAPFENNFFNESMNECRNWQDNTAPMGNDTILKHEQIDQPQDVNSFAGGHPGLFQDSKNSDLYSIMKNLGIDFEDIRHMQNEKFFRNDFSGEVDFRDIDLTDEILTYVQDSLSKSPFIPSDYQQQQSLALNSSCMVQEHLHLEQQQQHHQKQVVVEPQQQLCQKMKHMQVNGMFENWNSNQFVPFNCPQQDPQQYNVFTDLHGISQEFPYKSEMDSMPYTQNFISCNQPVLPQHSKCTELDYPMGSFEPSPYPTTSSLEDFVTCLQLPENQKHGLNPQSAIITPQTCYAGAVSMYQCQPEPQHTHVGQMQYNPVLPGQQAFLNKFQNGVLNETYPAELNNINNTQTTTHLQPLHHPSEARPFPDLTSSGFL

Assay [3] in a line: ATG_AP_1_CIS: Attagene CIS-FACTORIAL HepG2 Assay for human Activator Protein 1 (AP-1) (AID 2282931). Particulars: HepG2 Attagene cis-factorial AP-1 reporter mRNA; actives raise or lower the signal. An outline of the steps:
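Cis-regulated reporter units transiently expressed in HepG2 report endogenous transcription-factor activity. Signal: reporter mRNA at 24 h, via RT-PCR and fluorescent capillary electrophoresis. Endpoint derived by bidirectional fitting, DMSO as negative control.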

A short description of assay [4]: ATG_AP_2_CIS: Attagene CIS-FACTORIAL HepG2 Assay for human Activator Protein 2 (AP-2) (AID 2282932). As to conditions: HepG2 AP-2 cis-reporter, Attagene transcription factor profiling; actives raise or lower the signal. In outline: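 Cells (HepG2) transfected with promoter-driven reporter constructs, treated 24 h. Total RNA reverse-transcribed, reporter cDNA PCR-amplified, FAM-labelled by primer extension, digested, resolved by capillary electrophoresis. Activity fitted both directions versus DMSO.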

Assay [5] in a line: ATG_BRE_CIS: Attagene CIS-FACTORIAL HepG2 Assay for human Bone Morphogenetic Protein (BMP) Response Element (BRE) (AID 2282933). Particulars: HepG2 BMP response element reporter, Attagene transcription factor profiling; actives raise or lower the signal. An outline of the steps:
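A HepG2 multiplex reporter system measured inducible reporter mRNA 24 h post-dosing. Detection: RT-PCR, 6-FAM primer extension, HpaI digestion, capillary electrophoresis. Activity fitted bidirectionally relative to DMSO.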

Assay [6] concerns the target Transcription factor E2F1 (Homo sapiens) (UniProt Q01094). The assay can be described thus: ATG_E2F_CIS: Attagene CIS-FACTORIAL HepG2 Assay for human E2F Transcription Factor 1 (AID 2282935). Particulars: HepG2 Attagene cis-reporter, E2F reporter RNA transcripts; actives raise or lower the signal. In outline:
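First, HepG2 cells were transfected with reporter transcription units. Next, they were dosed for 24 h. Then RNA was isolated, converted to cDNA, PCR-amplified, FAM-labeled, HpaI-digested and analyzed by capillary electrophoresis.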

Assay [7] is described as follows: ATG_E_Box_CIS: Attagene CIS-FACTORIAL HepG2 Assay for human Enhancer Box (E-box) (AID 2282936). As to conditions: HepG2 E-box cis-reporter transcription, actives raise or lower the signal. An outline of the steps: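 Endogenous transcription factor activity was sensed in human HepG2 liver cells through transfected cis-promoter reporter units. After 24 h of dosing, total RNA was reverse-transcribed and reporter cDNA resolved by capillary electrophoresis.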

Assay [8] is described as follows: ATG_M_61_CIS: Attagene CIS-FACTORIAL HepG2 Assay for M61 Transcription Factor (Internal Marker) (AID 2282937). Particulars: HepG2 Attagene CIS-FACTORIAL M61 internal marker reporter; actives raise or lower the signal. An outline of the steps:
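Background-control endpoint: HepG2 cells with cis-regulated reporter constructs, 24 h exposure, reporter mRNA detected via fluorescent primer extension and capillary electrophoresis; values from bidirectional fitting with DMSO baseline.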

A short description of assay [9]: ATG_EGR_CIS: Attagene CIS-FACTORIAL HepG2 Assay for human Early Growth Response 1 (EGR1) (AID 2282938). Particulars: HepG2 Attagene CIS-FACTORIAL EGR reporter mRNA; actives raise or lower the signal. In outline: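 Endpoint derived by bidirectional fitting versus DMSO vehicle. Method: cis-promoter reporter units transfected into HepG2, 24 h dosing, RNA isolation, RT-PCR with 6-FAM primer extension and HpaI digestion, then capillary electrophoresis fluorescence detection.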

Assay [10] can be described thus: ATG_M_19_CIS: Attagene CIS-FACTORIAL HepG2 Assay for M19 Transcription Factor (Internal Marker) (AID 2282939). As to conditions: HepG2 Attagene CIS-FACTORIAL M19 internal marker reporter; actives raise or lower the signal. An outline of the steps:
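Chemical-treated HepG2 (24 h) with MRTU constructs; reporter transcripts detected by fluorescent RT-PCR fragment analysis on capillary electrophoresis. Internal background marker, DMSO as baseline.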

A short description of assay [11]: ATG_ERE_CIS: Attagene CIS-FACTORIAL HepG2 Assay for Estrogen Response Element (ERE) (AID 2282940). Particulars: HepG2 ERE cis-reporter, Attagene RNA transcript; actives raise or lower the signal. An outline of the steps:
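Human liver cells (HepG2) bearing transiently transfected, promoter-regulated reporter units were exposed 24 h. Reporter mRNA induction was detected by capillary electrophoresis of labelled RT-PCR products and fitted bidirectionally to DMSO.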

Assay [12] is described as follows: ATG_Ets_CIS: Attagene CIS-FACTORIAL HepG2 Assay for human Erythroblast Transformation Specific (ETS) (AID 2282941). Particulars: HepG2 ETS cis-reporter transcription, actives raise or lower the signal. An outline of the steps: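 RT-PCR/capillary electrophoresis fluorescence read-out of reporter mRNA; HepG2 transient multi-reporter transfection; 24 h compound exposure; gain or loss of signal fitted bidirectionally relative to DMSO.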

Assay [13] can be described thus: ATG_FoxO_CIS: Attagene CIS-FACTORIAL HepG2 Assay for human Forkhead box O (FoxO) (AID 2282943). As to conditions: HepG2 Attagene cis-reporter, FoxO element, mRNA; actives raise or lower the signal. An outline of the steps: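 HepG2 cells transiently transfected with cis-promoter-driven multiple reporter transcription units; 24 h after chemical dosing, reporter mRNA quantified by RT-PCR, fluorescent primer extension, HpaI digestion and capillary electrophoresis. Bidirectional fitting versus DMSO baseline.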

Assay [14] is described as follows: ATG_GATA_CIS: Attagene CIS-FACTORIAL HepG2 Assay for human GATA Binding Protein (AID 2282944). As to conditions: HepG2 GATA cis-element reporter, Attagene multiplex mRNA; actives raise or lower the signal. An outline of the steps:
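Transfected cis-reporter HepG2 cells were treated with chemicals for 24 hours. Total RNA was then converted to cDNA, amplified with reporter-specific primers and analysed by fluorescent capillary electrophoresis, using DMSO-treated wells as baseline.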

Assay [15] in a line: ATG_GLI_CIS: Attagene CIS-FACTORIAL HepG2 Assay for human Zinc Finger Protein GLI1 (AID 2282945). Particulars: HepG2, Attagene cis-factorial reporter mRNA, GLI element; actives raise or lower the signal. An outline of the steps: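 HepG2 cells transiently transfected with cis-promoter multiplexed reporter units report endogenous transcription factor activity. After 24 h chemical exposure, reporter mRNA was quantified by RT-PCR, 6-FAM labelling, HpaI digestion and capillary electrophoresis, with bidirectional fitting against DMSO.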

Assay [16] concerns the target Bile acid receptor (Homo sapiens) (UniProt Q96RI1). The assay can be described thus: ATG_IR1_CIS: Attagene CIS-FACTORIAL HepG2 Assay for human Nuclear Receptor Subfamily 1 Group H Member 4 (NR1H4), IR1 submotif (AID 2282946). Particulars: IR1 reporter transcription, actives raise or lower the signal. An outline of the steps:
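Readout: reporter transcript levels by RT-PCR with fluorescent capillary electrophoresis, from HepG2 cells transiently transfected with multiplexed cis-regulated reporters and dosed 24 h. Gain- or loss-of-signal fitted versus DMSO negative control.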

Assay [17] can be described thus: ATG_GRE_CIS: Attagene CIS-FACTORIAL HepG2 Assay for human Glucocorticoid Response Elements (GRE) (AID 2282947). Particulars: HepG2 GRE cis-reporter, Attagene multiplex mRNA; actives raise or lower the signal. In outline:
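Cells (HepG2) bearing transfected cis-promoter reporter transcription units were treated with chemical for 24 hours. Reporter mRNA was measured via RT-PCR with capillary electrophoresis, and activity was fitted in both directions relative to DMSO.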

Assay [18] is described as follows: ATG_ISRE_CIS: Attagene CIS-FACTORIAL HepG2 Assay for human Interferon Regulatory Factor 1 (IRF1) binding to an Interferon-Stimulated Response Element (ISRE) (AID 2282948). Particulars: HepG2 ISRE cis-reporter (Attagene), mRNA transcription readout; actives raise or lower the signal. An outline of the steps:
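Read-out: fluorescent RT-PCR products resolved by capillary electrophoresis, reporting endogenous transcription factor activity via ISRE-driven reporter mRNA in transfected HepG2 cells dosed for 24 h; gain or loss fitted relative to DMSO.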

Assay [19] addresses Hepatocyte nuclear factor 3-beta (Homo sapiens) (UniProt Q9Y261). The assay can be described thus: ATG_FoxA2_CIS: Attagene CIS-FACTORIAL HepG2 Assay for human Forkhead box A2 (FOXA2) (AID 2282942). As to conditions: HepG2 cis-reporter transcription factor activity, 24 h; actives raise or lower the signal. In outline:
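Measured: reporter mRNA induction or loss in HepG2 transiently carrying multiple cis-regulated reporter units, 24 h after dosing. Quantified by RT-PCR plus capillary electrophoresis, normalised to DMSO.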

The target in assay [20] is Retinoic acid receptor alpha (Homo sapiens) (UniProt P10276). The assay can be described thus: ATG_DR5_RAR_CIS: Attagene CIS-FACTORIAL HepG2 Assay for human Retinoic Acid Receptor Alpha (RARE), DR5 submotif (AID 2282934). Particulars: HepG2 Attagene cis-factorial RARE DR5 reporter, mRNA; actives raise or lower the signal. In outline:
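HepG2 cells transiently transfected with multiplexed reporter units under cis (DR5 RARE) promoters, so endogenous transcription factor activity is measured. After 24 h compound exposure, reporter mRNA is quantified by RT-PCR with fluorescent labelling and capillary electrophoresis; bidirectional fitting versus DMSO.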

Chain of Bile acid receptor (Homo sapiens) (Q96RI1 whole entry, looked up): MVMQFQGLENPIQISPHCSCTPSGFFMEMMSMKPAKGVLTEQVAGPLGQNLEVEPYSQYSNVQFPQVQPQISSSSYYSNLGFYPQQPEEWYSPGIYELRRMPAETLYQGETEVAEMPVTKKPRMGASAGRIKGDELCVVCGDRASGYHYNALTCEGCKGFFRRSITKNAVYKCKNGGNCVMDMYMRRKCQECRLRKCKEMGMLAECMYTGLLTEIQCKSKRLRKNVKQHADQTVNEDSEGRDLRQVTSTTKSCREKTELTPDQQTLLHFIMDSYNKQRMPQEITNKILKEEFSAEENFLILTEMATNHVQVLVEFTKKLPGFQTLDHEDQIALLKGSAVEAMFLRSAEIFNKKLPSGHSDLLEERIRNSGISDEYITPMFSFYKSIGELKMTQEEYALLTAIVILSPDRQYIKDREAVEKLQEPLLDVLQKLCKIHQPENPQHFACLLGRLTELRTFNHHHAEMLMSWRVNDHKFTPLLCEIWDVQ
Chain of Transcription factor E2F1 (Homo sapiens) (Q01094 whole entry, looked up): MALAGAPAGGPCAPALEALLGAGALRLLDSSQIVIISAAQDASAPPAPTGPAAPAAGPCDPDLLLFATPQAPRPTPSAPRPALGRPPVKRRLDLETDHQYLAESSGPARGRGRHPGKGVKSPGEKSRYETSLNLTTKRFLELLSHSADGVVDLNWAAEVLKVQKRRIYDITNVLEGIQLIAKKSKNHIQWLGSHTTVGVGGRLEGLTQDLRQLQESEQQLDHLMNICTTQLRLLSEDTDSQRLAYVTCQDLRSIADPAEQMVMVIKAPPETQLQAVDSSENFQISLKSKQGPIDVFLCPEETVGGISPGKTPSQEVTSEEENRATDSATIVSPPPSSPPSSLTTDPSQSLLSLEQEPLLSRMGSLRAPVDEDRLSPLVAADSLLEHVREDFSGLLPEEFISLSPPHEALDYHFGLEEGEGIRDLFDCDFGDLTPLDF
Chain of Hepatocyte nuclear factor 3-beta (Homo sapiens) (Q9Y261 whole entry, looked up): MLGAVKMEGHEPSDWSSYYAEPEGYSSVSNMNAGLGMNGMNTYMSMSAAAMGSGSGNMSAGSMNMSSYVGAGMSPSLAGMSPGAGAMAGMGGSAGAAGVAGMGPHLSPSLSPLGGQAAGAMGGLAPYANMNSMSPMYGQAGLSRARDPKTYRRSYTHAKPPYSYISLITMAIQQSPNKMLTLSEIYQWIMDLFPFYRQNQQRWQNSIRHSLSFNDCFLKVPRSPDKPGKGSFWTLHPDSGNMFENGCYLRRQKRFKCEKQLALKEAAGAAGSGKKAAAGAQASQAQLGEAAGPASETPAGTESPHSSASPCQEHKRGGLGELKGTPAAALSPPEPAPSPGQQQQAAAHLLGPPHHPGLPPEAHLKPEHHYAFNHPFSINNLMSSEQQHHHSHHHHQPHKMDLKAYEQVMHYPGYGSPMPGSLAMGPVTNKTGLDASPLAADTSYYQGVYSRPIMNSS
Chain of Retinoic acid receptor alpha (Homo sapiens) (P10276 whole entry, looked up): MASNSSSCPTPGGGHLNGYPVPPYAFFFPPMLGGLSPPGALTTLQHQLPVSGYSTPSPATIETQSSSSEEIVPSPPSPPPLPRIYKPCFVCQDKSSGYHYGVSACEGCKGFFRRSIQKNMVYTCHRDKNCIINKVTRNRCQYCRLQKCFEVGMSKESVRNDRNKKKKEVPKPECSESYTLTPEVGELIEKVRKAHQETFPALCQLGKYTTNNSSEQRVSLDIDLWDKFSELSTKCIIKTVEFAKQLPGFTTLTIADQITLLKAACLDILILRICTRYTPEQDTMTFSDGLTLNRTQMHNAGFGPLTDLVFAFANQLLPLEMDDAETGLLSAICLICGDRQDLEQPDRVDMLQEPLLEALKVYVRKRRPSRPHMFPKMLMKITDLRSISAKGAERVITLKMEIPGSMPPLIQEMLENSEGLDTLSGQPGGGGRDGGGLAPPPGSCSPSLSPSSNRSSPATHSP

As usually defined, the AC50 is the midpoint of the concentration-response curve, whichever way the signal moves. As to `OC(c1ccc(Cl)cc1)(c1ccc(Cl)cc1)c1cccnc1`, the AC50 in assay [1] was 11.1 µM (active); in assay [15], 9.04 µM (active); in assay [16] it was 13.6 µM (active). For the same molecule, the molecule was classed as inactive in assay [2], in assay [3], in [4], in assay [5], in [6] and in [7]. The outcome in assay [8], in assay [9], in [10], in assay [11], in [12] and in [13] was inactive. For the same molecule, the call in [14], in assay [17] and in assay [18] was inactive.
`COC(=O)c1cc(Oc2ccc(Cl)cc2Cl)ccc1[N+](=O)[O-]`: the result in assay [1], in [3], in [4], in [6], in assay [7] and in assay [8] was inactive. In addition, the molecule was called inactive in [10], in assay [12], in [19], in [13], in [14] and in [15]. For the same molecule, the molecule was called inactive in assay [16], in [17] and in assay [18]. Besides, the AC50 was 17 µM (active) in [2], 64.1 µM (active) in assay [5], 27.2 µM (active) in assay [9] and 39.1 µM (active) in [11].
`C=C(C)C(=O)OCC(CC)CCCC` (centres undefined): the call in assay [1], in assay [2], in assay [3], in assay [4], in assay [5] and in assay [20] was inactive. Besides, the outcome in [7], in assay [8], in assay [9], in [10], in assay [12] and in assay [19] was inactive. The outcome in assay [13], in assay [14], in [15], in [17] and in assay [18] was inactive.
